# Results from PubChem BioAssay (Tox21).
# Unmarked numbers belong to inactive results. Records with an inconclusive call do not appear. Entries that show only a call come without a potency. Activity calls are given as the source filed them. Unless noted, the call rests on the fitted dose curve.
# Assays:
# [1] = Nuclear factor erythroid 2-related factor 2/antioxidant responsive element (Nrf2/ARE) small molecule agonists: qHTS cell viability counter screen in human keratinocytes (AID 1919968; active means well fitted curve in the direction sought with a large enough effect in the repeat runs; an effect the other way counts as inactive or inconclusive; further: nearly all actives have a fitted effect of over 55% in size)
# Procedure, shortened: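 KeratinoSens HaCaT cells, 1,500/well, preincubated 5 h, then exposed to compounds in DMSO for 23 h at 37 C/5% CO2. Viability read as CellTiter-Fluor fluorescence after 1 h, in the same wells as the ARE-luciferase read.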
# [2] = Nuclear factor erythroid 2-related factor 2/antioxidant responsive element (Nrf2/ARE) small molecule agonists: luciferase reporter gene qHTS assay in human keratinocytes (AID 1919969); further: nearly all actives have a fitted effect of over 35% in size
# [3] = molecular target: Gonadotropin-releasing hormone receptor (Homo sapiens) (UniProt P30968); assay: Human gonadotropin-releasing hormone receptor (GnRHR) small molecule agonists, calcium flux assay in GnRHR-HEK293 cells (AID 1920063); further: nearly all actives have a fitted effect of over 35% in size
# Chain of Gonadotropin-releasing hormone receptor (Homo sapiens) (P30968 whole entry, looked up): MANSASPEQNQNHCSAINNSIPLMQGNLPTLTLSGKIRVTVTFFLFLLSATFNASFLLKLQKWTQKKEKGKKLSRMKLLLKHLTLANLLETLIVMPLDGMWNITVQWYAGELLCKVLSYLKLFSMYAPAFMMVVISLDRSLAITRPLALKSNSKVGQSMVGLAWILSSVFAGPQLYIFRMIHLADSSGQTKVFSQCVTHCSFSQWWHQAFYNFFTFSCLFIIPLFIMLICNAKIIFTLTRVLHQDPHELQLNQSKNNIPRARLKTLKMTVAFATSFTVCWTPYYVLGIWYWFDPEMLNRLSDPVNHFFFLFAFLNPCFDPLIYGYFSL
# Procedure, shortened: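 HEK293 cells stably expressing human GnRHR were dye-loaded for 1 h at 37 C. Compound was added in agonist mode and fluorescence (Ex/Em 480/540) recorded kinetically for 3 min. Fifteen concentrations, triplicates.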
# [4] = molecular target: KiSS-1 receptor (Homo sapiens) (UniProt Q969F8); assay: Human kisspeptin (KISS1R) small molecule agonists, calcium flux assay in KISS1R-HEK293 cells (AID 1920064; active means well fitted curve in the direction sought with a large enough effect in the repeat runs; an effect the other way counts as inactive or inconclusive)
# Chain of KiSS-1 receptor (Homo sapiens) (Q969F8 whole entry, looked up): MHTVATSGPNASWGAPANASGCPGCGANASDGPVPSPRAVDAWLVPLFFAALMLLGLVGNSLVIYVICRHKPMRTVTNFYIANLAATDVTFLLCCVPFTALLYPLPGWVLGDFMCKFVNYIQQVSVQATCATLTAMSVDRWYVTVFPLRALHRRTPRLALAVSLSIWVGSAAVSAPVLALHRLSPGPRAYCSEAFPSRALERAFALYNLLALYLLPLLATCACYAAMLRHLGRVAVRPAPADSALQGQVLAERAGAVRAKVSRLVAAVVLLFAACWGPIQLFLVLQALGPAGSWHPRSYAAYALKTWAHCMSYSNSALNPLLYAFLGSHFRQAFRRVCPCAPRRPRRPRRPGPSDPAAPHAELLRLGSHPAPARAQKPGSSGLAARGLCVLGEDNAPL
# Procedure, shortened: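 HEK293 cells stably expressing human KISS1R were loaded with calcium dye for 1 h at 37 C, then given compound; fluorescence (Ex/Em 480/540) was read kinetically for 3 min. Fifteen concentrations, triplicate.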
# [5] = G protein-coupled receptor (GPCR) small molecule agonists, calcium flux assay: HEK293 wild type cell line counter screen (AID 1920065)
# Procedure, shortened: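 Wild-type HEK293 cells plated 18 h, loaded with calcium dye 1 h at 37 C, then compounds added in agonist mode (ATP as positive control). Kinetic fluorescence Ex/Em 480/540 recorded 3 min at 1 sec intervals; 15 concentrations, triplicate.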
# [6] = p53 small molecule agonists, cell-based qHTS assay with human liver microsomes (AID 1963577)
# Procedure, shortened: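 Compounds act here after metabolic activation: human liver microsomes and NADPH, both at 0.5 mg/mL final, were co-added to p53RE-bla cells. Incubation ran 16 h at 37 C, followed by LiveBLAzer detection.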
# [7] = p53 small molecule agonists, cell-based qHTS assay with rat liver microsomes (AID 1963578)
# Procedure, shortened: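 Read-out is beta-lactamase reporter fluorescence (LiveBLAzer, 2 h, room temperature, dark) in p53RE-bla cells treated 16 h at 37 C with compound, rat liver microsomes and NADPH, both 0.5 mg/mL final.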
# [8] = p53 small molecule agonists, cell-based qHTS assay with human liver microsomes: qHTS cell viability counter screen (AID 1963579); further: nearly all actives have a fitted effect of over 45% in size
# Procedure, shortened: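 Cells carrying the p53 response-element beta-lactamase reporter are treated for 16 h at 37 C with test compounds in the presence of human liver microsomes and NADPH (both 0.5 mg/mL final); ATP-based CellTiter-Glo luminescence then reports viability.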
# [9] = p53 small molecule agonists, cell-based qHTS assay with rat liver microsomes: qHTS cell viability counter screen (AID 1963580); further: nearly all actives have a fitted effect of over 45% in size
# Procedure, shortened: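 In HCT-116 cells carrying a p53 response element-bla reporter, compounds were metabolically activated in situ by rat liver microsomes with NADPH over 16 h. Cell ATP content then served as the cytotoxicity measure.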
# [10] = p53 small molecule agonists, cell-based qHTS assay: qHTS cell viability counter screen (AID 1963581); further: nearly all actives have a fitted effect of over 45% in size; further: potency means the concentration at half of the fitted maximal effect
# Procedure, shortened: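 p53RE-bla HCT-116 cells, compounds added 5 h after plating and incubated 16 h at 37 C. Cytotoxicity measured in the same wells as intracellular ATP by CellTiter-Glo luminescence after 30 min at room temperature.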
# [11] = p53 small molecule agonists, cell-based qHTS assay (AID 1963582; active means well fitted activation curve with a large enough effect in the signal ratio in the repeat runs, not every such curve was filed as active; the % refers to the signal ratio; further: potency means the concentration at half of the fitted maximal effect)
# Procedure, shortened: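 p53RE-bla reporter cells, compounds added in DMSO after 5 h plating, incubated 16 h at 37 C. Beta-lactamase read via 2 h room-temperature LiveBLAzer B/G FRET substrate, fluorescence intensity.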
# [12] = molecular target: 5-hydroxytryptamine receptor 2A (Homo sapiens) (UniProt P28223); assay: 5-hydroxytryptamine receptor 2A (HTR2A) small molecule antagonists, cell-based qHTS assay (AID 1963586); further: nearly all actives have a fitted effect of over 45% in size
# Chain of 5-hydroxytryptamine receptor 2A (Homo sapiens) (P28223 whole entry, looked up): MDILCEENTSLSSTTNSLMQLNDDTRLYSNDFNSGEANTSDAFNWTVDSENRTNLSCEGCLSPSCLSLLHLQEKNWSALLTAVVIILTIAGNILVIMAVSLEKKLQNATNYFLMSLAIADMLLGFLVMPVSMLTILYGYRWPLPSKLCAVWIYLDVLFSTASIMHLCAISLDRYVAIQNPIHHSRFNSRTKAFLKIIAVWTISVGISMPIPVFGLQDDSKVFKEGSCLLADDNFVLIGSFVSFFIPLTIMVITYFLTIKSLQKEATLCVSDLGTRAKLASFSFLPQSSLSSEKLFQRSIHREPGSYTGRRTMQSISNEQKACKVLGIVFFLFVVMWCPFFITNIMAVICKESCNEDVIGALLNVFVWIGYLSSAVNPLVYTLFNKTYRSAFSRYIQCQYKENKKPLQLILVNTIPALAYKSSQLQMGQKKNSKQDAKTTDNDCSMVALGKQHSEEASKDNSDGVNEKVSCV
# Procedure, shortened: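 Antagonist-mode intracellular calcium assay: DOI (4 nM) added after 5 min compound pre-incubation at room temperature to dye-loaded HTR2A-CHO cells. Fluorescence followed for 3 min, sampled every second.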
# [13] = molecular target: 5-hydroxytryptamine receptor 2A (Homo sapiens) (UniProt P28223); assay: 5-hydroxytryptamine receptor 2A (HTR2A) small molecule agonists, cell-based qHTS assay (AID 1963587); further: nearly all actives have a fitted effect of over 30% in size
# Procedure, shortened: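 HTR2A-CHO cells, plated 18 h at 37 C/5% CO2, dye-loaded 1 h at 37 C; compounds in DMSO added by pin tool (agonist mode). Intracellular calcium flux read as kinetic fluorescence on FDSS over 2 min at 1 s intervals.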
# [14] = molecular target: Muscarinic acetylcholine receptor M1 (Homo sapiens) (UniProt P11229); assay: Cholinergic receptor muscarinic 1 (CHRM1) small molecule antagonists, cell-based qHTS assay (AID 1963588); further: nearly all actives have a fitted effect of over 40% in size; further: potency means the concentration at half of the fitted maximal effect
# Chain of Muscarinic acetylcholine receptor M1 (Homo sapiens) (P11229 whole entry, looked up): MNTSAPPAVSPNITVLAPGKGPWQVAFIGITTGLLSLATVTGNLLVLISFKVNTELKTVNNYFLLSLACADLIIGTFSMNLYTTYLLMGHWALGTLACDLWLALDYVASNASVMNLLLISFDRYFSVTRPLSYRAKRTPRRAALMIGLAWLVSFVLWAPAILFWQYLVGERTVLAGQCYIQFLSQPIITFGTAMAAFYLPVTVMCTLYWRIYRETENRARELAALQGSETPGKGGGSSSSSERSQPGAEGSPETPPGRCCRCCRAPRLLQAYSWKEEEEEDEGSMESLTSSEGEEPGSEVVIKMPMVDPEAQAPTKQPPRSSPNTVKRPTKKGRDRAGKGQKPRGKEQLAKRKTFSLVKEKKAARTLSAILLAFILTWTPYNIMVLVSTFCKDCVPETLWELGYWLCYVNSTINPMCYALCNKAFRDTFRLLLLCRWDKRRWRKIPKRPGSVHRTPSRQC
# Procedure, shortened: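 CHRM1-CHO calcium-flux assay, antagonist mode. Cells were seeded 18 h, dye-loaded 1 h at 37 C and given compound for 5 min at RT, then acetylcholine was added at 50nM. FDSS fluorescence was read 3 min; 15 concentrations, three runs.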
# [15] = molecular target: Muscarinic acetylcholine receptor M1 (Homo sapiens) (UniProt P11229); assay: Cholinergic receptor muscarinic 1 (CHRM1) small molecule agonists, cell-based qHTS assay (AID 1963589); further: nearly all actives have a fitted effect of over 35% in size
# Procedure, shortened: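 CHO cells stably expressing human CHRM1 were loaded with calcium dye for 1 h at 37 C, then compound was added in agonist mode. Intracellular calcium fluorescence was followed kinetically at 1 s intervals. Fifteen concentrations were tested in three independent runs.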
# [16] = cAMP Responsive Elements (CRE) small molecule agonists, cell-based qHTS assay (AID 1963590)
# Procedure, shortened: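 CRE-bla HEK 293T cells, 2,000/well in DMEM with 10% dialyzed FBS and 25 mM HEPES, pre-incubated 18 h at 37 C, then exposed to compound 3 h at 37 C. Beta-lactamase reporter read with LiveBLAzer B/G FRET substrate after 2 h at room temperature.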
# [17] = cAMP Responsive Elements (CRE) small molecule antagonists, cell-based qHTS assay (AID 1963591; active means well fitted inhibition curve with a large enough effect in the signal ratio in the repeat runs, not every such curve was filed as active; the % refers to the signal ratio; further: potency means the concentration at half of the fitted maximal effect)
# Procedure, shortened: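 CRE-bla HEK293T cells plated 18 h, then given compound plus NKH477 at 0.25 uM final for 3 h at 37C. Beta-lactamase reporter read with LiveBLAzer B/G FRET substrate after 2 h at room temperature.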
# [18] = molecular target: Beta-2 adrenergic receptor (Homo sapiens) (UniProt P07550); assay: Adrenergic beta2 receptor (ADRB2) small molecule antagonists, cell-based qHTS assay (AID 1963592); further: series mostly up to about 92 µM; nearly all actives have a fitted effect of over 50% in size
# Chain of Beta-2 adrenergic receptor (Homo sapiens) (P07550 whole entry, looked up): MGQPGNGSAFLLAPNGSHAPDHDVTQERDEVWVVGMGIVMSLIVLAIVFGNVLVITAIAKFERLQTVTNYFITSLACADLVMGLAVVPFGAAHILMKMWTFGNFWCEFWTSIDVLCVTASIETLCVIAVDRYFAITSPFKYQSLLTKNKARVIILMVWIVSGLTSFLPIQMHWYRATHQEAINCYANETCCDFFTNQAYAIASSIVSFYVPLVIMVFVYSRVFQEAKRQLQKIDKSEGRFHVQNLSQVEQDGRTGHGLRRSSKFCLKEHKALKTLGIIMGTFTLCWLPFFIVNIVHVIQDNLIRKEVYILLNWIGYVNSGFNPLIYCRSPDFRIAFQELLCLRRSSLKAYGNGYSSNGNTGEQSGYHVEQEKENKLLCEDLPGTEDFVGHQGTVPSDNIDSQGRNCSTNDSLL
# Procedure, shortened: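 Cells (CHO, stable ADRB2 overexpression) incubated 18-20hr at 37C; compounds added from DMSO; agonist mix (1nM isoproterenol, 100uM IBMX, 25uM Ro-20-1724) added; 0.5hr RT; d2-cAMP and anti-cAMP-cryptate added; 1hr RT; 665/615 nm read.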
# [19] = molecular target: D(2) dopamine receptor (Homo sapiens) (UniProt P14416); assay: Dopamine D2 receptor (DRD2) small molecule agonists, cell-based qHTS assay (AID 1963594); further: nearly all actives have a fitted effect of over 35% in size
# Chain of D(2) dopamine receptor (Homo sapiens) (P14416 whole entry, looked up): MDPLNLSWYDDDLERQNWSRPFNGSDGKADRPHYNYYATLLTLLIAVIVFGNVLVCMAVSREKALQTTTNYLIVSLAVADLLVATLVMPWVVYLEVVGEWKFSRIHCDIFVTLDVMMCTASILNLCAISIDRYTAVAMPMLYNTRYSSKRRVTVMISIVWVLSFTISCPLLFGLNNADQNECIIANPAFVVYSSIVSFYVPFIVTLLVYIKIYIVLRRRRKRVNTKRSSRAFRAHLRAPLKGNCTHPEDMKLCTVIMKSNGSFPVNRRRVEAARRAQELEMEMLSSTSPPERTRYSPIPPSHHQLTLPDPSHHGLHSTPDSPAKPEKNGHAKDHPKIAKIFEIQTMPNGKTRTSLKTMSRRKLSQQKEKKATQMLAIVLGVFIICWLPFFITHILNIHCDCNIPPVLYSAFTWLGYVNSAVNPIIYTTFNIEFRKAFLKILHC
# Procedure, shortened: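 HEK293 cells stably expressing DRD2 were cultured 24 h at 37 C, then given Ro20-1724 (0.1 mM final) and compounds for 10 min at room temperature. NKH477 (200nM) was then added for 30 min. cAMP was read by HTRF.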
# [20] = molecular target: D(2) dopamine receptor (Homo sapiens) (UniProt P14416); assay: Dopamine D2 receptor (DRD2) small molecule antagonists, cell-based qHTS assay (AID 1963595; active means well fitted inhibition curve with a large enough effect in the signal ratio in the repeat runs, with a control signal flat; the % refers to the signal ratio)
# Procedure, shortened: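 Human DRD2 antagonist qHTS measuring cAMP by HTRF. The cells are exposed to compound for 10 min, then to NKH477 (200 nM) and quinpirole (12 nM) for 30 min at RT, with Ro20-1724 (0.1 mM) present throughout.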
Structure (SMILES),Potency [1],Potency [2],Potency [3],outcome [4],outcome [5],Potency [6],Potency [7],Potency [8],Potency [9],Potency [10],Potency [11],Potency [12],Potency [13],Potency [14],Potency [15],Potency [16],Potency [17],Potency [18],Potency [19],Potency [20]
O=C(O)c1c(O)c(-c2ccccc2)nc2ccccc12,inactive,inactive,inactive,inactive,inactive,inactive,inactive,inactive,inactive,inactive,19.9 µM (active),inactive,inactive,inactive,inactive,inactive,inactive,inactive,inactive,inactive
CCCCOCC(C)O (stereo not drawn),inactive,inactive,inactive,inactive,inactive,inactive,inactive,inactive,inactive,inactive,inactive,inactive,inactive,inactive,inactive,inactive,inactive,inactive,inactive,–
CCN(CC)c1ccc(C=O)cc1,inactive,inactive,inactive,inactive,inactive,inactive,inactive,inactive,inactive,inactive,inactive,inactive,inactive,inactive,inactive,inactive,inactive,inactive,inactive,inactive
ON=C1CCCC1,inactive,inactive,inactive,inactive,inactive,inactive,inactive,inactive,inactive,inactive,inactive,inactive,inactive,inactive,inactive,inactive,inactive,inactive,inactive,inactive
CC(C)C(O)C(C)(C)CO (stereo not drawn),inactive,inactive,inactive,inactive,inactive,inactive,inactive,inactive,inactive,3.75 µM (active),inactive,inactive,inactive,0.487 µM (active),inactive,inactive,56.2 µM (active),inactive,inactive,inactive
C=C[C@@H](C)CCC=C(C)C,inactive,inactive,inactive,inactive,inactive,inactive,inactive,inactive,inactive,inactive,inactive,inactive,inactive,inactive,inactive,inactive,inactive,inactive,inactive,inactive
O=C(O)CNC(=O)c1ccc([N+](=O)[O-])cc1,inactive,inactive,inactive,inactive,inactive,inactive,inactive,inactive,inactive,inactive,inactive,inactive,inactive,inactive,inactive,inactive,inactive,inactive,inactive,–
